NS1 inh = influenza NS1 inhibition. Potency, µM (series often up to 46.1 µM), without a hit: at the highest dose activity, positive = more growth. hit rate 0.4% among 270,000. AID 2326; calls by dose curve; further: potency means the concentration at half of the fitted maximal effect; actives are rising curves; nearly all actives have a fitted effect of over 50% in size
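OD600 was taken as the measure of yeast growth restored by compound in an NS1-expressing S. cerevisiae strain. Cells had been washed out of glucose medium and diluted 1:100 into galactose -URA medium, pH 6.0.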
Pf growth 96h = P. falciparum growth inhibition at 96 hour, primary screen for plastid delayed-death inhibitors; hit rate 6.9% among 320,000; P. falciparum luciferase reporter growth, 96 h; Potency, µM (series often up to 28.7 µM), for inactives: at the top dose activity change, negative = inhibition, actives largely listed as inhibitors; AID 504834; further: potency means the concentration at half of the fitted maximal effect; on the % scale 0 is the no-effect control and ±100 the full control effect
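Readout is luminescence from an integrated firefly luciferase in P. falciparum. Red cells, 2% hematocrit and 0.05% parasitemia final, were cultured with compound through two parasite generations (96 hours) at 37 C, 5% CO2.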
Giardia FBPA inh = blocks Giardia fructose-bisphosphate aldolase activity. AID 2451. Potency, µM (titrated, usually from 59.6 µM), inactives show at the top dose activity, negative = inhibition, actives largely listed as inhibitors. hit rate 0.71% among 290,000. purified Giardia FBPA. A8B2U2; further: potency means the concentration at half of the fitted maximal effect; on the % scale 0 is the no-effect control and ±100 the full control effect; nearly all actives have a fitted effect of over 55% in size
Target sequence (A8B2U2 whole entry, looked up): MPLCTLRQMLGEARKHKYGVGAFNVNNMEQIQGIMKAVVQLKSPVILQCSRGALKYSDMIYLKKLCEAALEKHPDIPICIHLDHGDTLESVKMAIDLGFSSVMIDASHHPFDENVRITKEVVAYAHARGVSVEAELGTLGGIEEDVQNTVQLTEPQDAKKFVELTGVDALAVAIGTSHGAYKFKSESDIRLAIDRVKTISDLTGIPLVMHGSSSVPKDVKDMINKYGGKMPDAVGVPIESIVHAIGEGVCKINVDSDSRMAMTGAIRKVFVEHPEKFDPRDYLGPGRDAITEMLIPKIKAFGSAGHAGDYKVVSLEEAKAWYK
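40 nM FBPA preincubated 10 min at RT with compound (up to 57.5 uM final), then substrate plus GAPDH/TPI/NAD/arsenate coupling and diaphorase/resazurin added. Fluorescence read after 20 min at RT, 525/598 nm.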
Shiga inhibitor = Shiga toxin inhibition. Vero cells, Shiga toxin protein synthesis inhibition reporter. inhibition, % at 38.7 µM. hit rate 9.2% among 290,000; in the data active means inhibition mostly above about 28%, no sharp cut-off; inactive means mostly below about 43%; further: 0% is about no effect
CHX counter = affects cycloheximide protein synthesis inhibition readout, counter-screen | cell reporter, cycloheximide protein synthesis inhibition counterscreen | max response, % | hit rate 12% among 300,000 | AID 2314; in the data active means max response mostly above about 13%, no sharp cut-off; inactive means mostly below about 14%; further: read at 38.3 µM for the half of the compounds with a filed dose; 0% is about no effect
Pf growth 48h = P. falciparum growth inhibition at 48 hours (one generation) | P. falciparum luciferase growth in erythrocytes, 48 h | Potency, µM (doses to about 28.7 µM), for inactives: at the top dose activity change, negative = inhibition, usual class: inhibitors | hit rate 5.9% among 310,000 | AID 504832; further: potency means the concentration at half of the fitted maximal effect; on the % scale 0 is the no-effect control and ±100 the full control effect
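Luminescence readout; reporter = integrated firefly luciferase in P. falciparum. RBC culture at 2% hematocrit, 0.1% parasitemia final, 37 C/5% CO2; decreased signal taken as growth inhibition.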
Flu NS1 inh = validation of influenza NS1 protein function inhibitors | shares compounds with NS1 inh | influenza NS1 function cell assay, 15-point titration | activity change, negative = inhibition, % at 32.9 µM | 1,400 tested, under 10 active | AID 492980; calls by dose curve; further: 0% is about no effect
An asterisk follows results filed as active; ? = inconclusive; . = no result given; [ ] = another dose, or the depositor's remark. Rows were chosen to be rich in hits. Some 21% of all compounds tested hit in one or more screens of this group. Unless noted, the call rests on the fitted dose curve; in most records, active means well fitted curve in the direction sought with a large enough effect; inconclusive means small, poorly fitted or top-dose-only effect, or another doubt; inactive means no such curve, though single readings can be large; an effect the other way counts as inactive or inconclusive.

SMILES	NS1 inh	Pf growth 96h	Giardia FBPA inh	Shiga inhibitor	CHX counter	Pf growth 48h	Flu NS1 inh
CCCCCC[C@@H](O)C/C=C\CCCCCCCC(=O)O	.	3%	3%	.	.	-6%	.
O=C(Cn1cnc2c(oc3ccccc32)c1=O)NCCc1ccccc1	5µM*	.	.	.	.	.	-13
CCOC(=O)C1=C(CSc2nc(-c3ccccc3)ccc2C#N)OC(N)=C(C#N)C1c1cccnc1 (stereo unspecified)	10µM*	?	-17%	92*	42*	.	1
O=C1NC(=O)C2(Cc3ccccc3N3CCCC32)C(=O)N1c1ccc(Cl)cc1 (stereo unspecified)	11µM*	7%	-23%	-9	-3	-14%	16
CCCC(CCC)C(=O)OC1C[C@H]2CC[C@@H](C1)[N+]2(C)C (stereo partly specified)	?	4.3µM*	7%	-17	-4	12µM*	12
COc1cc(OC)cc(C2=Nn3c(nnc3-c3ccccc3O)SC2)c1	.	.	0%	-2	11	.	.
COC(=O)CNC(=O)[C@@]1(C)C=C[C@@H](Cc2ccccc2)N1C(=O)OC	.	.	-1%	.	.	.	.
COc1ccc(OC)c(NC(=O)COc2ccc(S(=O)(=O)N3CCCC3)cc2)c1	?	?	-6%	-1	-5	?	-8
COc1cccc(CNC(=O)CSc2ccc(-c3cccs3)nn2)c1	.	?	-10%	2	16	0%	.
C(=N\n1cnnc1SCc1ccccc1)/c1ccco1	1.1µM*	?	-4%	-48	-3	33%	-16
CCOc1cccc2cc(-c3nc4ccc(C(=O)O)cc4[nH]3)c(=O)oc12	.	317%	.	.	.	128%	.
Cc1c(C)c2ccc(OC(C)C(=O)N[C@@H](Cc3c[nH]c4ccccc34)C(=O)O)c(C)c2oc1=O (stereo partly specified)	10µM*	37%	30%	-2	-2	?	19
O=C(NC1CCN(Cc2ccccc2)CC1)c1cccc(Br)c1	-4%	-6%	5%	-5	-3	10%	.
CN(Cc1ccccc1)C(=O)C1CCN(S(=O)(=O)c2cccc3nsnc23)CC1	0%	?	2%	6	9	?	.
Cc1ccc(SCC(=O)Nc2ccc3c(c2)C(=O)N(C)C3=O)cc1	2.5µM*	72%	-7%	-1	1	40%	13
Cc1[nH]n(-c2ncc(-c3ccccc3)s2)c(=O)c1C(c1ccc(Br)cc1)C(C#N)C#N (stereo unspecified)	4.5µM*	4%	?	41	14	7%	-21
CCS(=O)(=O)c1ccc(O)c(NC(=O)CCCC(=O)O)c1	-1%	17%	-1%	7	-1	13%	.
COc1ccc(C)cc1S(=O)(=O)N1CCN(C(=O)c2ncoc2-c2ccccc2C)CC1	?	-28%	2%	1	-4	-24%	-20
CCCC(C)NC(=O)c1ccc2[nH]c3c(c2c1)CC(C)CC3 (stereo unspecified)	11µM*	3.3µM*	-22%	49	28*	4.7µM*	1
C[C@H](O/N=C1/[C@H]2O[C@@H]2[C@@H](O)[C@H]2[C@H]1CCn1c(=O)n(-c3ccccc3)c(=O)n12)c1cn([C@H](CO)Cc2ccccc2)nn1	.	.	-3%[12.9 µM]	.	.	.	.
CC(C)(C)C(=O)Nc1ccccc1C(=O)Nc1cccnc1	6%	46%	2%	15	-3	9%	.
COc1ccc(-n2nc(C(=O)NCC(=O)N(C)Cc3ccccc3)c3ccccc3c2=O)c(OC)c1	-3%	15%	-1%	-8	-5	?	.
c1ccc(-c2ccc(C3=Nn4c(Cn5nnc6ccccc65)nnc4SC3)cc2)cc1	13µM*	9.3µM*	1%	-23	-1	?	?
CCCCC(C(=O)O)C(C)CC(=O)Nc1ccn(-c2ccccc2)n1 (stereo unspecified)	2.8µM*	0%	17%	-11	-3	26%	28

High-throughput results from PubChem.
